According to PubChem BioAssay AID1224921 (Broad Institute, 2016):
Out of some 1,400 compounds screened, about 350 (25%) were called active. Not shown: some 2% with an inconclusive outcome. How the calls were made is not given here. These entries were drawn from the full list. Entries with a potency or affinity are not part of this list.

Experiment: inhibitors of Clostridioides difficile proliferation – 4-point retest, confirmation (AID 1224921);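 further: plate controls were DMSO wells for no effect and levofloxacin 16 µg/mL wells for full effect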
Settings: Clostridioides difficile clinical isolate growth, OD600, 24 h, active compounds read low; at 30 µM unless noted

Max activity, inactive:
COc1cccc(S(=O)(=O)Nc2ccc3c(c2)[C@@H]2C[C@H](CC(=O)NC4CCCCC4)O[C@H](CO)[C@@H]2O3)c1 27.9%, COc1ccccc1CNC(=O)C[C@H]1C[C@@H]2c3cc(NC(=O)Nc4ccc(C(F)(F)F)cc4)ccc3O[C@@H]2[C@H](CO)O1 28%, COc1ccccc1CNC(=O)C[C@@H]1C[C@@H]2c3cc(NC(=O)Nc4ccc(C(F)(F)F)cc4)ccc3O[C@@H]2[C@H](CO)O1 28.8%, COc1ccccc1CNC(=O)C[C@H]1C[C@H]2c3cc(NC(=O)Nc4ccc(C(F)(F)F)cc4)ccc3O[C@H]2[C@@H](CO)O1 26.5%, CCCN1C[C@H](C)[C@H](OC)CN(C)C(=O)c2cc(NC(=O)c3cccc(F)c3)ccc2OC[C@H]1C 8.18% [at 8 µM], C[C@@H]1CN([C@H](C)CO)C(=O)c2ccccc2-c2ccccc2CO[C@H]1CN(C)C(=O)[C@H](C)c1ccccc1 15.9%, CC(C)CC#Cc1ccc2c(c1)O[C@@H](CN(C)CC1CCOCC1)[C@H](C)CN([C@H](C)CO)S2(=O)=O 29%, C[C@@H]1CN([C@H](C)CO)C(=O)Cc2cc(NC(=O)C3CC3)ccc2O[C@@H]1CN(C)Cc1ccc(Oc2ccccc2)cc1 25.1%, COc1ccccc1C#Cc1ccc2c(c1)O[C@H](CN(C)Cc1cccnc1)[C@@H](C)CN([C@@H](C)CO)S2(=O)=O 53.8%, CCS(=O)(=O)Nc1ccc2c(c1)C(=O)N(C)C[C@H](OC)[C@@H](C)CN(CC1CCCC1)[C@@H](C)CO2 -15.1% [at 8 µM], C[C@@H]1CN([C@@H](C)CO)S(=O)(=O)c2ccc(C#CC3CCCCC3)cc2O[C@@H]1CN(C)Cc1cccnc1 69.7%, C[C@@H]1CN([C@H](C)CO)S(=O)(=O)c2ccc(-c3ccccc3)cc2O[C@H]1CN(C)Cc1ccncc1 33.9%, COc1ccccc1C#Cc1ccc2c(c1)O[C@@H](CN(C)Cc1cccnc1)[C@H](C)CN([C@@H](C)CO)S2(=O)=O 26.4%, CC(C)C#Cc1ccc([C@@H]2[C@@H](C#N)N(C(=O)C3CCC3)[C@H]2CO)cc1 32.2% [at 8 µM], C[C@@H]1CN([C@@H](C)CO)S(=O)(=O)c2ccc(C3=CCCCC3)cc2O[C@H]1CN(C)Cc1ccncc1 29.4%, CCCC#Cc1ccc2c(c1)O[C@H](CN(C)Cc1ccncc1)[C@@H](C)CN([C@H](C)CO)S2(=O)=O 11.6%, COCC(=O)Nc1ccc2c(c1)OC[C@H](C)N(Cc1cncnc1)C[C@@H](C)[C@@H](OC)CN(C)C2=O -11.6%, O=C(Nc1cc(F)ccc1F)N[C@H]1CC[C@@H](CC(=O)N2CCc3ccccc3C2)O[C@H]1CO -5.46% [at 0.5 µM], O=C(C[C@H]1C=C[C@@H](NC(=O)c2ccccn2)[C@H](CO)O1)NCc1cc(F)cc(F)c1 7.65%, CO[C@H]1CN(C)C(=O)c2cc(NC(=O)c3ccccc3)ccc2OC[C@H](C)N(CC2CC2)C[C@H]1C -5.21% [at 8 µM], O=C(Nc1cc(F)ccc1F)N[C@@H]1CC[C@H](CC(=O)N2CCc3ccccc3C2)O[C@@H]1CO 29.6%, CCCC#Cc1ccc2c(c1)O[C@H](CN(C)Cc1cccnc1)[C@@H](C)CN([C@H](C)CO)S2(=O)=O 41%, CO[C@H]1CN(C)C(=O)c2cc(NC(C)=O)ccc2OC[C@H](C)N(Cc2nccs2)C[C@H]1C 16%, O=C1O[C@@H](c2ccccc2)[C@@H](c2ccccc2)N2[C@@H](c3ccc(O)cc3)[C@]3(C(=O)Nc4ccc(C#CC5=CCCCC5)cc43)[C@@H](C(=O)O)[C@H]12 28.7% [at 8 µM], CCCNC(=O)N[C@@H]1C=C[C@@H](CC(=O)N2CCN(C)CC2)O[C@H]1CO -11.4%, Cc1noc(C)c1NC(=O)N[C@H]1CC[C@H](CC(=O)Nc2ccc(-c3ccccc3)cc2)O[C@H]1CO 16%, CCCC(=O)Nc1ccc2c(c1)C(=O)N(C)[C@H]1CC[C@@H](CC(=O)OC)O[C@@H]1CO2 -11% [at 0.5 µM], Cc1ccc(-c2ccc3c(c2)O[C@@H](CN(C)Cc2cccnc2)[C@H](C)CN([C@H](C)CO)S3(=O)=O)cc1 16.8%, NC(=O)[C@H]1[C@@H]2C(=O)O[C@@H](c3ccccc3)[C@@H](c3ccccc3)N2[C@@H](c2ccc(O)cc2)[C@]12C(=O)Nc1ccc(C#CC3(O)CCCCCC3)cc12 32.1%, C[C@H]1CN([C@@H](C)CO)S(=O)(=O)c2ccc(C#CC3(O)CCCC3)cc2O[C@H]1CN(C)C(=O)Nc1ccc(F)cc1 15.4% [at 8 µM], C[C@H](CO)N1C[C@H](C)[C@@H](CN(C)Cc2ccc(Cl)c(Cl)c2)Oc2ccc(NS(=O)(=O)c3ccccc3)cc2CC1=O 28.2%, CO[C@@H]1CN(C)C(=O)c2cc(NC(=O)c3ccc(Oc4ccccc4)cc3)ccc2OC[C@H](C)NC[C@H]1C -11.3% [at 0.5 µM], CC(C)CC#Cc1ccc2c(c1)O[C@@H](CN(C)Cc1ccncc1)[C@@H](C)CN([C@H](C)CO)S2(=O)=O 7.2% [at 0.5 µM], O=C(C[C@@H]1CC[C@@H](NC(=O)CCN2CCCCC2)[C@@H](CO)O1)Nc1nccs1 -8.84% [at 1.95 µM], CCS(=O)(=O)Nc1ccc2c(c1)C(=O)N(C)C[C@H](OC)[C@@H](C)CN(C(C)=O)[C@H](C)CO2 8.06%, CO[C@@H]1CN(C)C(=O)c2cc(NC(=O)c3ccc(-c4ccccc4)cc3)ccc2OC[C@H](C)NC[C@H]1C 10.1% [at 1.95 µM], CCc1cnc(N2[C@H](CO)[C@@H](c3ccc(C4=CCCCC4)cc3)[C@@H]2C#N)s1 36.5% [at 0.5 µM], C[C@H]1CN([C@@H](C)CO)S(=O)(=O)c2ccc(/C=C/c3ccccc3)cc2O[C@H]1CN(C)C(=O)NC1CCCCC1 52.4%, COCC(=O)Nc1ccc2c(c1)OC[C@@H](C)N(Cc1ccccc1OC)C[C@@H](C)[C@H](OC)CN(C)C2=O -8.61% [at 7.5 µM], CC(C)COC(=O)N(C)C[C@@H]1OCc2ccccc2-c2c(n(C)c3ccccc23)C(=O)N([C@@H](C)CO)C[C@@H]1C -18.1% [at 8 µM], CCC(=O)Nc1ccc2c(c1)C(=O)N(C)C[C@@H](OC)[C@@H](C)CN(Cc1cncnc1)[C@@H](C)CO2 -7.99% [at 0.5 µM], C[C@@H]1CN([C@@H](C)CO)C(=O)Cc2cc(NS(C)(=O)=O)ccc2O[C@@H]1CN(C)Cc1ccc(Oc2ccccc2)cc1 36.1% [at 35 µM], C[C@H](CO)N1C[C@H](C)[C@@H](CN(C)Cc2ccncc2)Oc2cc(-c3ccccc3)ccc2S1(=O)=O 23.5%, C[C@@H]1CCCCO[C@H](CN(C)CC2CCCCC2)[C@H](C)CN([C@@H](C)CO)C(=O)c2cc(NC(=O)Nc3ccc(F)cc3)ccc2O1 11.6%, C[C@@H]1CCCCO[C@H](CN(C)CC2CCCCC2)[C@H](C)CN([C@@H](C)CO)C(=O)c2cc(NC(=O)Nc3ccccc3)ccc2O1 9.95%, CO[C@H]1O[C@H](CO)[C@@H](OC(=O)Nc2ccccc2)[C@H](OC(=O)Nc2ccc3c(c2)OCO3)[C@H]1OC(=O)Nc1ccc2c(c1)OCO2 -7.27% [at 1.95 µM], Cc1ccccc1S(=O)(=O)NCC[C@H]1CC[C@H](NC(=O)Nc2cccc(Cl)c2)[C@@H](CO)O1 13.2%, CO[C@@H]1CN(C)C(=O)c2cc(NC(C)=O)ccc2OC[C@H](C)N(Cc2nccs2)C[C@@H]1C 24.6%, CC(C)NC(=O)N1[C@H](C#N)[C@@H](c2ccc(-c3ccc(F)cc3)cc2)[C@@H]1CO 21.4% [at 8 µM], CC(C)C#Cc1ccc([C@@H]2[C@@H](CO)N(C(=O)c3cccc(F)c3)[C@H]2C#N)cc1 15.2%, N#C[C@H]1[C@@H](c2ccc(-c3ccc(F)cc3)cc2)[C@H](CO)N1C(=O)Cc1ccccc1 29.3% [at 8 µM], N#C[C@@H]1[C@@H](c2ccc(C#Cc3ccc(F)cc3)cc2)[C@H](CO)N1C(=O)C1CCC1 35.7%, CO[C@H]1O[C@H](CO)[C@@H](OC(=O)c2ccc(Br)cc2)[C@H](OC(=O)c2cc3ccccc3[nH]2)[C@H]1OC(=O)c1cc2ccccc2[nH]1 39.8%, CC(C)CC#Cc1ccc2c(c1)O[C@H](CN(C)Cc1ccncc1)[C@H](C)CN([C@@H](C)CO)S2(=O)=O 25.7%, C[C@@H]1CN([C@@H](C)CO)S(=O)(=O)c2ccc(C#CC3(O)CCCC3)cc2O[C@@H]1CN(C)C(=O)Nc1cccc(F)c1 40.2%, CO[C@H]1CN(C)C(=O)c2cc(NS(=O)(=O)c3cn(C)cn3)ccc2OC[C@H](C)N(C)C[C@@H]1C -7.09% [at 0.5 µM], COc1cccc(NC(=O)N[C@@H]2C=C[C@H](CC(=O)NCc3ccncn3)O[C@H]2CO)c1 11.5%, CC(C)NC(=O)N(C)C[C@H]1Oc2cc(C#Cc3cccc(F)c3)ccc2S(=O)(=O)N([C@H](C)CO)C[C@H]1C 32.6%
